The record followed here is PubChem BioAssay AID2546 (National Center for Advancing Translational Sciences (NCATS), 2010).

In all, about 310,000 compounds went through this assay and about 11,000 (3.5%) were called active. A call without a number means that no potency is given here. About 8% were inconclusive and are not listed. Calls follow the shape of the dose curve; as a rule, active = well fitted inhibition curve with a large enough effect; inconclusive = small, poorly fitted or top-dose-only effect, or effect the other way; inactive = flat fitted curve, though single readings scatter. The full list was thinned out, with actives kept by preference.
Potency is read from the fitted curve at half-maximal effect.

A short description of the experiment: VP16 counterscreen qHTS for inhibitors of ROR gamma transcriptional activity.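 Also: Gal4-VP16 expression switched on by copper sulfate through the metallothionein promoter; nearly all actives have a fitted effect of over 50% in size.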 The following applies: Drosophila S2 Gal4-VP16 UAS-luciferase, luminescence, 20 h; series mostly up to 53.6 µM. A general note: Counterscreens check selectivity or assay interference.
`CCCc1nnc(SCC(=O)Nc2ccc(C(=O)OCC)cc2)o1`: the Potency result was “inactive”.
Consider `O=C(N/N=C/c1ccccc1O)C1CCCC1`, for which the Potency was 0.562 µM (active).
Take `NS(=O)(=O)c1ccc(CCNS(=O)(=O)c2cccc3cccnc23)cc1`: the Potency result was “inactive”.
On the same count and under the same terms, the result for `COc1ccc(/C=N/Nc2ncnc3sc4c(c23)CCCC4)cc1O` reads 4.47 µM (active); that for `O=C1C[C@@H](c2ccc3ccccc3c2)N1S(=O)(=O)c1ccccc1[N+](=O)[O-]`, “inactive”.
Consider `O=C(NNC(=S)Nc1ccc(F)cc1)[C@H]1C[C@@H]1c1ccccc1`, for which the Potency result is “inactive”.
With `CCN1CCN(C(=O)C2CCN(S(=O)(=O)c3cc(Cl)ccc3Cl)CC2)CC1`, the Potency entry was “inactive”.
On to `CC(C)CNC(=O)C(=O)NCc1ccccc1`, for which the Potency result is “inactive”.
As for `Clc1nc(NC2CCCC2)nc(N2CCOCC2)n1`, the Potency entry was “inactive”.
For `CCn1c(=O)cc(O)c2ccccc21`, the Potency entry is “inactive”.
On the same count and under the same terms, the result for `O=C(CCN1CCN(c2ccccc2)CC1)NNC(=S)Nc1ccccc1` reads “inactive”; that for `Cc1cc(C)c(NC(=O)CSc2nc3ccncc3[nH]2)c(C)c1`, “inactive”; that for `COc1cccc(OC)c1C(=O)Nc1c(C(=O)N2CCN(c3ccccn3)CC2)oc2ccccc12`, “inactive”.
On to `COCCc1nn2c(=O)cc(COC(=O)c3cc(OC)c(OC)c(OC)c3)nc2s1`, for which the Potency result is “inactive”.
On to `COc1ccc(N2CCN(C(=O)[C@@H](NC(=O)c3cc(OC)cc(OC)c3)C(C)C)CC2)cc1`, for which the Potency entry was “inactive”.
In the case of `O=C(NCc1ccccc1Cl)C1CCN(S(=O)(=O)c2cccc3nonc23)CC1`, the Potency entry is “inactive”.
Take `O=C(NNC(=S)Nc1ccccc1)c1cccc(S(=O)(=O)N2CCOCC2)c1`: the Potency result was “inactive”.
The same measure, in the same setting: the result for `COc1ccc(Oc2ncc3nc(C)c(=O)n(-c4ccccc4)c3n2)cc1` reads “inactive”; that for `CCOC(=O)c1c(S(=O)(=O)Nc2ccc(CN3CCC(C)CC3)cc2)c(C)n(C)c1C`, “inactive”; that for `COc1ccc(-c2csc(NC3OC(=O)c4ccccc43)n2)cc1` (stereo not given), “inactive”.
With `CCc1ccc(-c2nnn(Cc3nc4ccccc4s3)n2)cc1`, the Potency is 10 µM (active).
Still for that read-out and setting: the result for `COc1ccccc1C1C2=C(COC2=O)Nc2cc3c(cc21)OCO3` (stereo not given) reads “inactive”.
Same read-out and setting: the result for `COc1c(Cl)cc(C(=O)Nc2ccc(Cl)cn2)cc1Cl` reads “inactive”; that for `CSc1ncc(Cl)c(C(=O)Nc2cc(C)ccc2C)n1`, “inactive”.
On the same count and under the same terms, the result for `COC(=O)[C@H](C)NC(=O)Nc1ccc(OC(F)(F)F)cc1` reads “inactive”; that for `COc1ccc(C(C(=O)NC2CCCCC2)N(C(=O)c2snc(C(N)=O)c2N)c2ccccc2OC)cc1` (stereo not given), “inactive”; that for `COC(=O)N/N=C/c1cn(CCCOc2ccc(C)cc2)c2ccccc12`, 1 µM (active).
`CC1CC(=O)Nc2ccccc2N1S(=O)(=O)c1cccs1` (stereo not given): the Potency result is “inactive”.
The same measure, in the same setting: then `CCCN1CCn2c3c(c4cc(Br)ccc42)CCCC31` (stereo not given), with “inactive”.
For the compound `Cc1ccc2nc(-c3ccc(NC(=O)c4cccnc4)cc3)oc2c1`, the Potency is 1.26 µM (active).
With `CCn1c(/C=C/c2ccc([N+](=O)[O-])o2)nc2ccccc2c1=O`, the Potency is 11.2 µM (active).
Turning to `O=c1oc2ccccc2cc1-c1cn(-c2ccccc2)c(=S)[nH]1`, the Potency is 1.78 µM (active).
With `COc1cc(C(=O)NCC2(c3ccccc3)CCCC2)ccc1OC(C)C`, the Potency entry is “inactive”.
Still for that read-out and setting: the result for `CCn1c(-c2ccoc2C)n[nH]c1=S` reads “inactive”.
The same measure, in the same setting: then `O=C(Nc1nnc(-c2ccco2)o1)c1ccc(S(=O)(=O)N2CCOCC2)cc1`, with 5.62 µM (active); and `N#CCC(=O)NC1CCC(CC2CCC(NC(=O)CC#N)CC2)CC1` (stereo not given), with “inactive”.
The same measure, in the same setting: the result for `CC(=O)Nc1cccc(NC(=O)c2ccc3c(c2)CCN3S(C)(=O)=O)c1` reads “inactive”; that for `COC(=O)c1ccc(C(=O)NC2CC(C)(C)Cc3c2cnn3-c2ccc(F)cc2)nc1` (stereo not given), “inactive”; that for `Cc1c(CNCCc2ccccc2)c(C(=O)O)c(C)n1-c1ccccc1`, “inactive”.
Regarding `COc1ccc(CN(C)C(=O)Cc2ccsc2)c(OC)c1OC`, the Potency result was “inactive”.
On the same count and under the same terms, then `CC(=O)c1ccc(N2Cc3ccccc3C2)cc1`, with “inactive”; and `CC(NC(=S)Nc1ccc(OC(F)F)cc1)c1ccc(F)cc1` (stereo not given), with 12.6 µM (active).
Same read-out and setting: then `Cc1occc(=O)c1OCc1ccc(F)cc1`, with “inactive”; and `CCC(C)(C)NC(=O)CN(C(=O)CCC(=O)Nc1nccs1)c1ccc2c(c1)OCO2`, with “inactive”; and `CN1CN(C)c2ccc([N+](=O)[O-])c3cccc1c23`, with “inactive”.
Same read-out and setting: the result for `COc1c(O)cc2oc(-c3ccc(O)c(O)c3)cc(=O)c2c1O` reads “inactive”; that for `O=C(COc1nsnc1N1CCOCC1)Nc1ccccc1Cl`, “inactive”.
For `CCCc1cc(=O)oc2c(C)c(OCC(=O)Nc3ccccn3)ccc12`, the Potency entry was “inactive”.
Still for that read-out and setting: then `CCCSc1nc2sc3c(c2c(=O)n1-c1ccc(OC)cc1)CCN(C)C3`, with “inactive”; and `O=C(/C=C/Sc1ncn[nH]1)c1ccc(Cl)cc1`, with 4.47 µM (active); and `O=C(NNC(=S)NCc1ccccc1)c1ccc(OC(F)F)cc1`, with “inactive”.
Regarding `CC1CCN(S(=O)(=O)c2ccc(NC(=O)C3CC(=O)N(c4ccccc4)C3)cc2)CC1` (stereo not given), the Potency entry is “inactive”.
`COC(=O)c1c(NC(=O)C2CC(C)=C(C)CC2C(=O)O)sc2c1CCCCC2` (stereo not given): the Potency result was “inactive”.
Same read-out and setting: then `CC1CCN(S(=O)(=O)c2ccc3c(ccn3CC(=O)O)c2)CC1`, with “inactive”; and `Clc1ccc(CN2CCN(/N=C/c3cccnc3)CC2)cc1`, with “inactive”.
On the same count and under the same terms, the result for `CC(=O)c1c(C)oc2ccc(NS(=O)(=O)c3ccc(C(=O)O)cc3)cc12` reads “inactive”; that for `Cc1csc(=NC(=O)c2ccccc2)n1CCO`, “inactive”; that for `C/C(=N\Nc1ncc(Cl)cc1Cl)c1ccc(S(=O)(=O)NCc2ccco2)cc1`, 3.16 µM (active).
`CC1(C)NC(=O)N(CC(=O)Nc2cc(C(F)(F)F)cc(C(F)(F)F)c2)C1=O`: the Potency result is “inactive”.
On to `NC(=O)Cc1ccc2c(c1)[nH]c1ccccc12`, for which the Potency entry is “inactive”.
On the same count and under the same terms, the result for `O=C(C1CCCO1)N1CCN(C(=S)Nc2cccc(Cl)c2)CC1` (stereo not given) reads “inactive”; that for `CC1CCCCN1S(=O)(=O)c1ccc(C(=O)Nc2nnc(-c3cccs3)o2)cc1` (stereo not given), 0.891 µM (active).
Same read-out and setting: then `O=C(Nc1ccncc1)c1ccc(Cl)c([N+](=O)[O-])c1`, with “inactive”; and `O=C(N/N=C/c1ccc(OCc2ccccc2)cc1)c1ccc(O)cc1`, with 11.2 µM (active).
For `COc1ccc(N(CC(=O)Nc2cc(OC)ccc2OC)S(=O)(=O)c2c(C)noc2C)cc1`, the Potency entry is “inactive”.
For the compound `CCN(CC)S(=O)(=O)c1ccc(C(=O)N2CCN(C3=NS(=O)(=O)c4ccccc43)CC2)cc1`, the Potency result was “inactive”.
Still for that read-out and setting: the result for `Cn1cccc1/C=N/NC(=O)CNc1cccc2ccccc12` reads “inactive”.
On the same count and under the same terms, the result for `O=C(COc1ncnc2ccccc12)NC(=O)NCc1ccccc1` reads “inactive”; that for `COc1cc(OC)c(OC)cc1/C=N/Nc1ncnc2c1[nH]c1ccc(C)cc12`, “inactive”; that for `CC(=O)Nc1ccc(NC(=O)CC2CCCC2)cc1`, “inactive”.
With `Cc1cc(SCc2c(F)cccc2Cl)nc(=O)[nH]1`, the Potency result was “inactive”.
On the same count and under the same terms, the result for `Cc1ccccc1NCC(=O)N/N=C\c1ccc([N+](=O)[O-])s1` reads “inactive”; that for `Cc1nn(-c2ccccc2)c(Cl)c1/C=N/NC(=O)c1nn(C)cc1[N+](=O)[O-]`, “inactive”.
Still for that read-out and setting: then `CCOCCCn1c(SCC(=O)Nc2cc(OC)ccc2OC)nc2ccccc2c1=O`, with “inactive”.
The same measure, in the same setting: then `S=C1NC(c2ccccc2)=NCN1c1ccc(Br)cc1`, with 20 µM (active); and `CCOc1ccc2c(c1)c(=O)c(S(=O)(=O)c1ccc(C)cc1)cn2CC`, with “inactive”.
Turning to `CCCn1c(C(C)Nc2nc(-c3ccc(C)cc3)cs2)nc2cc(Cl)c(N3CCCCC3)cc21` (stereo not given), the Potency result was “inactive”.
On the same count and under the same terms, the result for `COc1ccccc1C(=O)OCC(=O)NCCNC(=O)COC(=O)c1ccccc1OC` reads “inactive”.
Same read-out and setting: the result for `O=C(N/N=C/c1ccccc1O)/C(=C/c1ccccc1)CCO` reads 1.12 µM (active); that for `COc1ccc(Cl)cc1NC(=O)c1cccc(N2C(=O)C3CC=CCC3C2=O)c1` (stereo not given), “inactive”; that for `CCNC(=S)Nc1cccc(Cl)c1C`, 17.8 µM (active).
Consider `Cc1ccc(C)c(N2CCN(C(=O)CCCCn3c(=O)[nH]c4ccccc4c3=O)CC2)c1`, for which the Potency result is “inactive”.
On the same count and under the same terms, the result for `COc1ccc(Cl)cc1CSc1ncn[nH]1` reads “inactive”; that for `CCOC(=O)[C@@H]1[C@H]2COc3cc(OC)ccc3[C@@H]2N2C(=O)N(c3cccc(C)c3)C(=O)[C@@]12C`, “inactive”; that for `COc1ccccc1OCCCC(=O)Nc1ccc2c(c1)OCCO2`, “inactive”.
On the same count and under the same terms, then `CC(C)CC(O)C1CCN(C(=O)CCc2nnc(-c3ccc4c(c3)OCO4)o2)CC1` (stereo not given), with “inactive”; and `CCCCc1cc(=O)oc2c(C)c(OCC(=O)N3CCC(C(N)=O)CC3)ccc12`, with “inactive”; and `O=C(NCCCN1CCCC1=O)C(=O)NCC1OCCN1S(=O)(=O)c1ccc(Br)cc1` (stereo not given), with “inactive”.
In the case of `CCOc1ccc(CN(C)C(=O)c2ccc(=O)[nH]c2)cc1`, the Potency entry was “inactive”.
As for `Cc1ccc(/C=N/NC(=O)C2=NNC(c3ccccc3)(c3ccccc3)C2)c(O)c1`, the Potency is 1.26 µM (active).
With `CC1CC(C)CN(CCOc2cccc3ccccc23)C1` (stereo not given), the Potency result is “inactive”.
In the case of `O=C(CCN1c2ccccc2Sc2ccccc21)Nc1ccccc1`, the Potency entry was “inactive”.
With `CCCc1ccc(OCCNC(=O)c2ccco2)cc1`, the Potency entry was “inactive”.
For `CCc1ccc(NC(=O)N2CCN(c3ccccc3)CC2)cc1`, the Potency result is “inactive”.
For `C=CCn1c(=S)sc2c(=O)[nH]c(C)nc21`, the Potency result was “inactive”.
Same read-out and setting: then `Cc1ccc(/C=N/NC(=O)c2cc3ccccc3cc2O)o1`, with 1.58 µM (active); and `CC(=O)c1ccc(N2CCN(C(=O)CCc3ccccc3)CC2)cc1`, with “inactive”.
As to `Cc1ccn2c(c1)nc(=O)c1cc(S(=O)(=O)N3CCC(C)CC3)ccc12`, the Potency result is “inactive”.
The same measure, in the same setting: the result for `CCOC(=O)c1c(S(=O)(=O)NCC(=O)Nc2ccc(C)cc2)c(C)n(C)c1C` reads “inactive”; that for `COc1cccc2sc(NNC(=O)c3nc4ccccc4s3)nc12`, 2 µM (active); that for `COc1ccc2nc(NC(=O)NC3CCCCC3)sc2c1`, “inactive”.
Regarding `O=C(c1cn(-c2ccccc2)nc1-c1cc2ccccc2oc1=O)N1CCOCC1`, the activity, negative = inhibition is 7.29% [at 10 µM] (inactive).
On to `CCOC(=O)C1CCN(C(=O)C2CCCN(S(=O)(=O)c3ccc(OC)c(Cl)c3)C2)CC1` (stereo not given), for which the Potency entry was “inactive”.
Turning to `COc1ccc(CCNC(=O)CN2C(=O)CCSc3ccccc32)c(OC)c1`, the Potency entry was “inactive”.
Take `O=C(NNS(=O)(=O)c1ccc([N+](=O)[O-])cc1)C1CCCCC1`: the Potency entry was “inactive”.
